Consider 71 compounds from PubChem BioAssay AID651658 (Broad Institute, 2012).

SMILES strings stand for the structures. Out of some 340,000 compounds screened, about 5,100 (1.5%) were called active. This excerpt belongs to a sample that is enriched for actives. Values without a mark were called inactive.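 How the source made its calls: active means mean Tm shift, scaled 0 neutral to 100 positive control, at about 1.3% or above, every replicate too (limit read from the data); inconclusive means no clear call, values can overlap the other calls; inactive means the rest.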

This assay deals with Fibroblast growth factor 22 (Homo sapiens) (UniProt Q9HCT0). The experiment in a line: binders of human FGF22 protein, primary screen, FGF22 synaptogenesis inhibitor project, biophysical, thermal shift, single point (AID 651658). To be noted: recombinant FGF22 thermal shift, SYPRO orange fluorescence; at 9.99 µM; hits give high values; percent of sucrose octasulfate shift, DMSO zero.
Chain of Fibroblast growth factor 22 (Homo sapiens) (Q9HCT0 whole entry, looked up): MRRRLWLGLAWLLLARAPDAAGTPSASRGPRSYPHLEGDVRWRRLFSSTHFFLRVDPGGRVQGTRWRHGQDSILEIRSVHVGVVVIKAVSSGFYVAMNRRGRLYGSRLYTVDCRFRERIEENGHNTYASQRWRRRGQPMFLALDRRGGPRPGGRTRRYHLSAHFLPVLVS
In the case of `O=C(C[C@H]1CC[C@H]2[C@@H](COC[C@H](O)CN2C(=O)c2ccccc2F)O1)NCc1ccccc1`, the activity (Tm shift, normalised) is 0.053%.

`Cc1nc(Cl)c(C#N)c2c1CCCC2`: the activity (Tm shift, normalised) was -0.106%.

With `C[C@H]1CN([C@@H](C)CO)S(=O)(=O)c2ccc(-c3cccnc3)cc2O[C@H]1CN(C)C(=O)C1CCCCC1`, the activity (Tm shift, normalised) is 0.041%.

Consider `O=C(C[C@@H]1C[C@H]2c3cc(NC(=O)NC4CCCC4)ccc3O[C@H]2[C@@H](CO)O1)NC1CCCCC1`, for which the activity (Tm shift, normalised) is -0.272%.

For the compound `Cc1ccccc1-c1cnc2c(c1)C(=O)N([C@H](C)CO)C[C@@H](C)[C@H](CN(C)C(=O)c1cccnc1)O2`, the activity (Tm shift, normalised) is 0.163%.

On to `O=C(C[C@H]1C[C@@H]2c3cc(NC(=O)Nc4ccc(C(F)(F)F)cc4)ccc3O[C@@H]2[C@@H](CO)O1)NCC1CC1`, for which the activity (Tm shift, normalised) was 5.86% (active).

As for `CCSc1nc2sc3c(c2c(=O)[nH]1)CC(C)(C)OC3`, the activity (Tm shift, normalised) is -0.053%.

In the case of `CC(=O)N1[C@@H](CO)[C@@H](c2ccc(C3=CCCC3)cc2)C12CN(C(=O)C1CC1)C2`, the activity (Tm shift, normalised) was -0.078%.

Take `O=C(Nc1ccc(C(F)(F)F)cc1)N[C@@H]1CC[C@@H](CCNC(=O)c2ccccc2F)O[C@H]1CO`: the activity (Tm shift, normalised) was 0.08%.

Regarding `COc1ccccc1C(=O)Nn1c(-c2cccs2)nc2ccccc2c1=O`, the activity (Tm shift, normalised) is 43.8% (active).

As for `C/C=C/c1ccc([C@H]2[C@@H](CO)N3CCCCN(C(=O)c4ccc(F)cc4)C[C@@H]23)cc1`, the activity (Tm shift, normalised) was -0.174%.

For `COc1ccc2c3c([nH]c2c1)[C@H](CO)N(C(=O)c1ccccc1)CC31CCN(S(=O)(=O)c2cccs2)CC1`, the activity (Tm shift, normalised) was -0.133%.

As for `CCc1nc2ccccc2c(C(=O)NCc2ccc(OC)cc2)c1C`, the activity (Tm shift, normalised) was 43.4% (active).

`CCN(C[C@H]1N[C@@](CC)(C(=O)OC)[C@H]2C(=O)N(C)C(=O)[C@@H]12)C(=O)Nc1ccc(F)cc1`: the activity (Tm shift, normalised) was -0.067%.

For the compound `Cn1c(=O)c2cc(S(=O)(=O)NCCC(=O)Nc3ccc(F)cc3F)ccc2n(C)c1=O`, the activity (Tm shift, normalised) was 43.3% (active).

Consider `COc1ccc2c3c(n(C)c2c1)[C@H](CO)N(Cc1ccccc1)CC31CN(C(=O)c2ccccc2F)C1`, for which the activity (Tm shift, normalised) was -0.032%.

With `COc1ccc(NC(=O)CSc2nc(SC)ns2)c(OC)c1`, the activity (Tm shift, normalised) was 0.019%.

Consider `CC(C)=CCc1ccc(O)c(=O)cc1C(C)C`, for which the activity (Tm shift, normalised) is 43.3% (active).

Take `O=C(C1CCCCC1)N1[C@H](CO)[C@@H](c2ccccc2)C12CN(Cc1cccc(Cl)c1)C2`: the activity (Tm shift, normalised) is -0.133%.

Regarding `O=C(CCN1CCCCC1)N[C@H]1CC[C@H](CCNS(=O)(=O)c2ccc(F)cc2)O[C@@H]1CO`, the activity (Tm shift, normalised) was 0.837%.

For `COc1ccc(F)c(-c2nc(CN3CCC(c4ccccc4)CC3)c(C)o2)c1`, the activity (Tm shift, normalised) was 0.157%.

Consider `Cc1noc(C)c1NC(=O)N[C@H]1C=C[C@@H](CC(=O)Nc2ccccc2)O[C@H]1CO`, for which the activity (Tm shift, normalised) is -0.156%.

In the case of `O=C(Nc1ccccc1Cl)N1CCN(c2ccc3nncn3n2)CC1`, the activity (Tm shift, normalised) was 0.014%.

For `C[C@H](CO)N1C[C@H](C)[C@H](CN(C)Cc2ccc(C(=O)O)cc2)OCc2cn(nn2)CCCC1=O`, the activity (Tm shift, normalised) is -0.002%.

As to `CCS(=O)(=O)N[C@@H]1CC[C@@H](CC(=O)NCC2CC2)O[C@H]1CO`, the activity (Tm shift, normalised) is 0.034%.

Turning to `C[C@H](CO)N1C[C@H](C)[C@@H](CN(C)CC2CC2)Oc2ccc(NC(=O)CCCN(C)C)cc2CC1=O`, the activity (Tm shift, normalised) was -0.128%.

Turning to `Cc1ccc(C(=O)NNC(=O)CSc2nnc3ccccn23)cc1`, the activity (Tm shift, normalised) was -0.076%.

For the compound `Cc1ccc(NC(=O)c2cccnc2C(=O)Nc2ccc(C)cc2)cc1`, the activity (Tm shift, normalised) was 0.363%.

As for `Cc1ccc(S(=O)(=O)N(C)C[C@@H]2Oc3c(NC(=O)NC(C)C)cccc3C(=O)N([C@H](C)CO)C[C@H]2C)cc1`, the activity (Tm shift, normalised) was 0.01%.

On to `O=C(COC(=O)Cn1cnc2ccccc21)Nc1cccc2c1C(=O)c1ccccc1C2=O`, for which the activity (Tm shift, normalised) is 0.059%.

In the case of `CNS(=O)(=O)c1ccc(C(=O)NCC(=O)NCCc2ccc3c(c2)OCCO3)cc1`, the activity (Tm shift, normalised) was 0.051%.

For `COc1cccc(NCCC(=O)c2cccc([N+](=O)[O-])c2)c1`, the activity (Tm shift, normalised) is 43.4% (active).

As to `Cc1cccc(OCC(O)CN2CCN(CCN3C(=O)c4cccc5cccc(c45)C3=O)CC2)c1C` (stereo unspecified), the activity (Tm shift, normalised) was 0.358%.

As for `O=[N+]([O-])c1ccc(C=NN=Cc2ccc([N+](=O)[O-])cc2)cc1`, the activity (Tm shift, normalised) is 0%.

Turning to `N#C[C@@H]1[C@@H](c2ccccc2)[C@@H](CO)N1C(=O)c1cc(Cl)cc(Cl)c1`, the activity (Tm shift, normalised) is -0.146%.

For the compound `COc1ccc(-c2ccc([C@@H]3[C@@H](CO)N4C(=O)CN(Cc5ccccc5)C[C@@H]34)cc2)cc1`, the activity (Tm shift, normalised) was -0.039%.

Consider `CN(CCc1ccccc1)C(=O)c1cccc(NC(=O)Cc2ccc([N+](=O)[O-])cc2)c1`, for which the activity (Tm shift, normalised) was -0.076%.

With `C[C@@H](O)C#Cc1ccc([C@H]2[C@H](CO)N3CCCCN(C(=O)c4ccc(F)cc4)C[C@@H]23)cc1`, the activity (Tm shift, normalised) was 0.261%.

Consider `CN1CCCc2nc(-c3ccccc3)ccc21`, for which the activity (Tm shift, normalised) was 42.2%.

For `Cc1ccc(S(=O)(=O)NC2CCCCCC2)cc1`, the activity (Tm shift, normalised) was 43% (active).

In the case of `CCN(CC)N=Nc1cccc(NC(C)=O)c1`, the activity (Tm shift, normalised) is 0.992%.

`CC=Cc1ccc2n(c1=O)C[C@@H]1[C@@H](CO)[C@H](C(=O)N(C)C)[C@H]2N1CCc1ccccc1` (mixture of isomers): the activity (Tm shift, normalised) is -0.034%.

Consider `O=C(Cc1cccnc1)N[C@H]1CC[C@H](CCn2cc(-c3ccccc3F)nn2)O[C@H]1CO`, for which the activity (Tm shift, normalised) is 8.31% (active).

For `O=C(N[C@H]1CC[C@H](CCNS(=O)(=O)c2ccc(F)cc2)O[C@H]1CO)c1cccc(F)c1`, the activity (Tm shift, normalised) is -0.051%.

`COc1ccc2c3c(n(C)c2c1)[C@H](CO)N(C)CC31CCN(C(=O)Nc2cccc(F)c2)CC1`: the activity (Tm shift, normalised) is 0.13%.

Turning to `C[C@@H]1CN([C@H](C)CO)C(=O)c2cccc(NC(=O)c3nc4ccccc4s3)c2O[C@@H]1CN(C)C`, the activity (Tm shift, normalised) was 0.121%.

Regarding `C[C@H]1CN([C@@H](C)CO)C(=O)Cc2cc(N(C)C)ccc2O[C@@H]1CN(C)S(=O)(=O)c1ccc(F)cc1`, the activity (Tm shift, normalised) is -0.149%.

As to `Cc1cc(C)cc(OCC(=O)NNC(=O)CCN2C(=O)c3ccccc3C2=O)c1`, the activity (Tm shift, normalised) is 43.2% (active).

Regarding `CS(=O)(=O)N1[C@H](CO)[C@H](c2ccccc2)C12CN(C(=O)C1CC1)C2`, the activity (Tm shift, normalised) was -0.066%.

Turning to `CC(=O)OC(COc1ccc(F)cc1)Cn1cnc2ccccc21` (stereo unspecified), the activity (Tm shift, normalised) was 43% (active).

For `CN(CCc1cn[nH]c1)C(=O)CC1C(=O)NCCN1Cc1cccc(Oc2ccccc2)c1` (stereo unspecified), the activity (Tm shift, normalised) is 0.231%.

On to `Cn1cc(CCC(=O)NC2CC2)c2ccccc21`, for which the activity (Tm shift, normalised) is -0.251%.

On to `CN(C)C(CNC(=O)Cc1ccc([N+](=O)[O-])cc1)c1ccccc1` (stereo unspecified), for which the activity (Tm shift, normalised) is 42.9% (active).

Regarding `Cn1nc(C(F)(F)F)c(-c2ccc(F)cc2)c1NC(=O)CSCC(=O)O`, the activity (Tm shift, normalised) is -0.085%.

In the case of `Cc1ccccc1S(=O)(=O)N1C[C@@H]2N[C@H](C1)C2c1ccc(-c2cccc(C(=O)N(C)C)c2)cc1` (stereo partly specified), the activity (Tm shift, normalised) was 0.138%.

On to `COc1ccc(Cl)cc1NC(=O)CN(C)C(=O)c1cc(-c2cccs2)nn1-c1ccccc1`, for which the activity (Tm shift, normalised) was 0.161%.

As to `Cc1noc(C)c1NC(=O)N(C)C[C@H]1OCCCC[C@H](C)Oc2ccc(NC(=O)Nc3ccc4c(c3)OCO4)cc2C(=O)N([C@H](C)CO)C[C@@H]1C`, the activity (Tm shift, normalised) is -0.482%.

Take `CCCNC(=O)N1CC2(CN(C(=O)c3cnccn3)C2)c2c([nH]c3cc(OC)ccc23)[C@@H]1CO`: the activity (Tm shift, normalised) is 0.028%.

For the compound `COc1ccc(NC(=O)N[C@@H]2CC[C@H](CC(=O)NC3CCC3)O[C@H]2CO)cc1`, the activity (Tm shift, normalised) is -0.109%.

For `O=C(NCC[C@H]1CC[C@@H](NC(=O)c2cnccn2)[C@H](CO)O1)Nc1ccc(Cl)cc1`, the activity (Tm shift, normalised) was 0.223%.

As for `CCC(C)N(C(=O)COC(=O)C1C(C(=O)OC)=C(C)NC(C)=C1C(=O)OC)C1CCS(=O)(=O)C1` (stereo unspecified), the activity (Tm shift, normalised) was 43.2% (active).

For `COc1ccccc1NC(=O)CSc1nnc(CNC(=O)c2ccccc2F)o1`, the activity (Tm shift, normalised) was 0.09%.

Consider `C[C@H]1CN([C@@H](C)CO)C(=O)c2cccc(NC(=O)Nc3ccccc3)c2O[C@H]1CN(C)S(=O)(=O)c1ccc(Cl)cc1`, for which the activity (Tm shift, normalised) was -0.286%.

For the compound `CN(C)CC(=O)N1CCCCN2[C@@H](CO)[C@H](c3ccc(-c4cccnc4)cc3)[C@@H]2C1`, the activity (Tm shift, normalised) was 0.193%.

`O=C(CCC1CCCCC1)Nc1cc(C(F)(F)F)ccc1N1CCOCC1`: the activity (Tm shift, normalised) is -0.247%.

Take `O=C(N/N=C/c1ccc([N+](=O)[O-])cc1)c1c[nH]c2ccccc12`: the activity (Tm shift, normalised) was 1.58% (active).

For `C[C@@H]1CCCCO[C@H](CN(C)C(=O)Nc2ccc(C(F)(F)F)cc2)[C@@H](C)CN([C@@H](C)CO)C(=O)c2cc(NC(=O)Nc3cccc4ccccc34)ccc2O1`, the activity (Tm shift, normalised) is -0.177%.

Take `CN(C)CC(=O)N1[C@@H](CO)[C@H](c2ccccc2)C12CN(C(=O)c1cccc(F)c1)C2`: the activity (Tm shift, normalised) was 0.354%.

Regarding `Cc1ccc(S(=O)(=O)N(C)C[C@@H]2Oc3cc(C4=CCCC4)ccc3S(=O)(=O)N([C@@H](C)CO)C[C@@H]2C)cc1`, the activity (Tm shift, normalised) was 1.23% (active).

Turning to `C/C=C/c1ccc([C@@H]2[C@H](CO)N(S(=O)(=O)Cc3ccccc3)C23CN(C(=O)C2CCOCC2)C3)cc1`, the activity (Tm shift, normalised) is -0.098%.

Consider `C[C@@H]1CCCCO[C@@H](CN(C)Cc2ccncc2)[C@@H](C)CN([C@@H](C)CO)C(=O)c2cc(NC(=O)Nc3ccc(F)cc3)ccc2O1`, for which the activity (Tm shift, normalised) was -0.232%.
